Data published in the supplement of paper PMC3334620.
In all, about 33,000 sequences were measured (“E-score (-0.5 to 0.5)”: median about -0.036, highest 2% from about 0.37 on). Many of the other results were omitted from the sample, so the highest values are more common in it than they were.

Biological target: T1, Yer064c (UniProt P40041)
T1 sequence: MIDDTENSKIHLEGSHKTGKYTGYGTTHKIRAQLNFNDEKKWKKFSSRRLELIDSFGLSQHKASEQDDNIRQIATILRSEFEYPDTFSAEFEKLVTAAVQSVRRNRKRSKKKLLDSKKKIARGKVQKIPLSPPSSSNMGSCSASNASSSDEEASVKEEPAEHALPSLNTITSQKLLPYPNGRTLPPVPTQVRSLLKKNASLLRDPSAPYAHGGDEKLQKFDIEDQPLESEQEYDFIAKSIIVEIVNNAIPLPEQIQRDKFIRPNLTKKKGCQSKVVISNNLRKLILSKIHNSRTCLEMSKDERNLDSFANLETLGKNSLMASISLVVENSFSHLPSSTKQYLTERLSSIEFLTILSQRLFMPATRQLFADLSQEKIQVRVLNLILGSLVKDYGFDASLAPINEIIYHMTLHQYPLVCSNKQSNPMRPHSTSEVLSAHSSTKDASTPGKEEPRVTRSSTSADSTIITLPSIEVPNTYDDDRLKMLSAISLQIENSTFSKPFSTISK
Experiment: PBM E-score (8-mer binding enrichment) (E-score (-0.5 to 0.5)); higher = stronger / more preferred TF binding
Details: protein concentration: 200 nM; construct: GST-full length
Summary of the method: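 GST-tagged yeast TFs (full-length or DNA-binding domain) were made by PURExpress in vitro transcription/translation and applied at about 100-200 nM to universal all-10-mer Agilent arrays. The arrays were made double-stranded by primer extension, on fresh or once-stripped slides. Bound protein was detected with fluorescent anti-GST, and scans were normalised with masliner. Each ungapped eight-base word, pooled with its reverse complement, received an E-score (modified Wilcoxon-Mann-Whitney statistic) from the Universal PBM Analysis Suite.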

Sequence | PBM E-score
CACCTTGG | -0.142
TAGTCAAA | 0.417
ACGACGAT | 0.023
AATCATTG | 0.43
CATAATCA | 0.413
AAGTAGTA | 0.0556
AGTCATCA | 0.485
ATGTCACG | -0.123
CTTATCCC | -0.147
AAACACTG | 0.0608
AATCACTA | 0.373
GTGAGTAA | 0.331
CCTGAGTC | 0.461
GAGACTAA | 0.413
TCAACAGA | 0.211
AACCAGTC | 0.171
ATGGCTTG | -0.159
CCCGGACG | -0.193
GTTCTATA | -0.0345
TAAGTCAA | 0.344
GAATAGCC | -0.0409
AGCGTTAG | -0.0809
CAACTAAC | 0.132
GTAAGTGA | 0.131
AACTAGCG | -0.119

Sequence | PBM E-score
GAGACTAC | 0.36
GGCAAGAC | -0.163
ATGGCTCA | 0.422
GAAAGTTA | 0.137
ATTTCATA | -0.0227
ACAAGTCA | 0.374
ATCCGGAC | -0.228
ACATCGAT | 0.00682
GCGAGTAA | 0.206
ATCCTCGC | -0.043
CATCAGGA | -0.0161
CGTCAGGC | -0.19
CCTCATGA | 0.16
TCATATGA | 0.393
CCAGCACC | -0.231
GGGAATCA | 0.418
ACTGACCC | 0.0295
AGTCAGGG | 0.439
CTAGTCAA | 0.383
ATTCATCG | 0.205
AGGGTACT | -0.144
GAATCTCA | 0.101
CAGAGTCG | 0.324
AGTCGTGA | 0.375
CACTAATA | 0.134

Sequence | PBM E-score
GAATCATC | 0.48
AAAGTCAA | 0.319
AGCATTAA | 0.0916
ATGTAAGC | -0.0792
CATACGAC | 0.158
GAGACTCA | 0.467
CACTAACC | -0.153
TCTAGTAA | -0.0245
CTTACCGA | -0.0159
GGAGTCCC | 0.189
TACGCAGA | 0.1
ACAGTCGG | 0.181
CTGTCACA | 0.16
GACGAGAC | -0.0639
GTCACTCA | 0.334
GGTCATCA | 0.228
AAGACTAC | 0.413
AATCATAG | 0.433
CGTGACCC | 0.0177
CACGACTA | 0.403
GATGTGGA | 0.0614
ATTGTACA | 0.0112
ACTGACCA | -0.0902
CTCACGCC | 0.172
ATAATCAA | 0.269

Sequence | PBM E-score
CACTCACG | 0.112
CCTGACAA | -0.124
GACTCCTC | 0.419
CGCGGTAG | -0.0407
AATGAGTC | 0.485
AGTCATTC | 0.482
GAGATGAC | 0.367
GGGAGTAA | 0.00383
GATAGTCC | 0.296
AACTCCAC | -0.115
CCAGACTA | 0.208
ACCTGGTG | -0.0925
CATTTGGA | 0.0626
ATCAGAAC | 0.127
GCTGGTGA | 0.0962
GCGAGTCC | 0.262
CATTCAAC | 0.0337
CTACTCAG | 0.132
ACAATGCT | -0.0617
ATTGATCC | 0.0238
GAGTACTC | 0.381
GGTCAGTA | -0.0314
GTTCCAAA | -0.00663
AGTACTCC | 0.171
GAGGCCAC | -0.319

Sequence | PBM E-score
TCGACTAA | 0.373
ATTAATCG | 0.269
CTGGCATA | -0.0817
ACCCACCC | 0.111
AATCAGGT | 0.378
GCCTGGGA | -0.343
ATGACCGA | -0.0163
GATCACTA | 0.135
ACGAGTCT | 0.312
AGATCTAA | -0.0235
ACGGGCCT | -0.363
ACATCCCT | -0.0971
CATCAGTC | 0.321
GATCATTA | 0.128
AATAGGCT | -0.0339
GAGAATCC | -0.141
TGTTGAAA | 0.0239
GGACTAAA | 0.331
TCTACTCA | 0.202
GAGCGTCA | -0.0316
GACTAAGC | 0.42
GACTCTAC | 0.38
CGATTTAA | 0.188
AGGTGACG | -0.188
GGATTCAA | 0.18

Sequence | PBM E-score
CTGGGGAC | -0.0825
AGTCGTAG | 0.406
AAGACTAG | 0.338
GAGAGTAA | 0.0863
ATCAATCA | 0.381
GAGACATA | 0.334
CAGTCCTA | 0.183
AGGACTCC | 0.335
TTAATCAA | 0.371
ACGTCAAC | 0.0642
ACTCATGG | 0.34
ATTTCTTC | -0.058
GTCCGCAA | 0.00032
CTTGCCGC | -0.264
CCTTTATC | -0.243
AGATCTTA | 0.137
ACTCAATC | 0.404
GCAACTAA | 0.0789
AAAGTCCA | 0.0185
ATAATCCC | -0.227
AACACACC | 0.0884
AAAGGAAG | -0.0963
AATCTTAT | 0.207
CCACTCTA | 0.0684
CACTACGC | -0.197

Sequence | PBM E-score
AGGGATAA | 0.093
GCAATGCC | -0.31
CCGTCATC | -0.098
ATGAGTAG | 0.308
TGACTCAA | 0.492
ACCTGAAA | -0.0522
AGCAGGAG | -0.0429
GGGACACA | 0.0557
AACTCAAC | 0.123
AACTCACC | 0.275
AATAGTCA | 0.478
CGTGATGA | 0.104
CCGTCCTC | -0.281
ACACTTTC | -0.0867
ACTATTCA | 0.106
GATAGTCA | 0.476
AATCTTCG | 0.25
ACGCCGCT | -0.119
GCAAAGCC | -0.263
CCTAAAGA | 0.0245
CCTGCCAG | -0.212
CACTCATG | 0.222
